# Assay results as given in the supplement of paper PMC6555819.
# Tests used:
# Experiment in all cases: PBM binding z-score (relative to random genomic background probes); higher = stronger binding; sequences stand for … in GC…GCGATTGACAGCGTAGAATGAAGG
# [1] = system: FXR:RXRa (NR concentration 270 nM, RXRa partner concentration 90 nM)
# Procedure, shortened: (§1)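 Antibodies against each partner of ligand-free nuclear receptor dimers (one per run) detected binding on custom Agilent 4×180K protein-binding microarrays after 1 h incubation. The double-stranded probes had 34-nt variable regions carrying direct-repeat seeds, single-nucleotide variants, half-site ablations and random human genomic background sequences. Binding z-scores, from regression-normalized fluorescence, use the random background probes as reference.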
# [2] = system: LXRa:RXRa (NR concentration 270 nM, RXRa partner concentration 90 nM)
# Procedure, shortened: as §1
# [3] = system: LXRa homodimer (NR concentration 270 nM)
# Procedure, shortened: as §1
# [4] = system: LXRb:RXRa (NR concentration 270 nM, RXRa partner concentration 90 nM)
# Procedure, shortened: as §1
# [5] = system: LXRb homodimer (NR concentration 270 nM)
# Procedure, shortened: as §1
# [6] = system: PPARa:RXRa (NR concentration 270 nM, RXRa partner concentration 90 nM)
# Procedure, shortened: as §1
# [7] = system: PPARg:RXRa (NR concentration 180 nM, RXRa partner concentration 90 nM)
# Procedure, shortened: as §1
# [8] = system: PPARg:RXRa 270nM:90nM, anti-RXR (NR concentration 270 nM, RXRa partner concentration 90 nM)
# Procedure, shortened: as §1
# [9] = system: PPARg:RXRa 30nM:10nM, anti-RXR (NR concentration 30 nM, RXRa partner concentration 10 nM)
# Procedure, shortened: as §1
# [10] = system: PPARg:RXRa 90nM:30nM, anti-RXR (NR concentration 90 nM, RXRa partner concentration 30 nM)
# Procedure, shortened: as §1
# [11] = system: PPARg:RXRa DBDmut IVT, anti-RXR (DBD mutation: RXRa K156A/R161A, NR concentration 270 nM, RXRa partner concentration 90 nM)
# Procedure, shortened: as §1
# [12] = system: PPARg:RXRa IVT, anti-PPARg (NR concentration 270 nM, RXRa partner concentration 90 nM)
# Procedure, shortened: as §1
# [13] = system: PPARg DBDmut:RXRa IVT, anti-PPARg (DBD mutation: PPARg1 K132A/R137A, NR concentration 270 nM, RXRa partner concentration 90 nM)
# Procedure, shortened: as §1
# [14] = system: PPARg DBDmut IVT, anti-PPARg (DBD mutation: PPARg1 K132A/R137A, NR concentration 270 nM)
# Procedure, shortened: as §1
# [15] = system: PPARg homodimer (NR concentration 180 nM)
# Procedure, shortened: as §1
# [16] = system: PXR:RXRa (NR concentration 270 nM, RXRa partner concentration 90 nM)
# Procedure, shortened: as §1
# [17] = system: PXR homodimer (NR concentration 270 nM)
# Procedure, shortened: as §1
# [18] = system: RARa:RXR (NR concentration 270 nM, RXRa partner concentration 90 nM)
# Procedure, shortened: as §1
# [19] = system: RARa homodimer (NR concentration 270 nM)
# Procedure, shortened: as §1
# [20] = system: RARb:RXRa (NR concentration 270 nM, RXRa partner concentration 90 nM)
# Procedure, shortened: as §1
Sequence,PBM binding z-score [1],PBM binding z-score [2],PBM binding z-score [3],PBM binding z-score [4],PBM binding z-score [5],PBM binding z-score [6],PBM binding z-score [7],PBM binding z-score [8],PBM binding z-score [9],PBM binding z-score [10],PBM binding z-score [11],PBM binding z-score [12],PBM binding z-score [13],PBM binding z-score [14],PBM binding z-score [15],PBM binding z-score [16],PBM binding z-score [17],PBM binding z-score [18],PBM binding z-score [19],PBM binding z-score [20]
TCGAGTAGGTTACCAATGGGGCATTCATCTTTCT,-0.000727,1.01,-0.201,1.21,-0.516,1.23,0.329,1.33,1.28,1.18,3.66,2.75,-0.207,-0.196,0.277,0.256,-0.536,0.587,-0.332,0.994
GCGACTGGGGCGTCAGCAGGTTACCATAACTTAA,-0.381,-0.378,-0.324,0.262,-1.19,0.425,0.0029,-0.411,-0.842,-0.965,0.993,0.504,-1.26,-0.889,-0.668,-0.181,-0.71,0.206,-1.15,0.327
TATACACGGTCAAAGGCCAGAGTACGAATGTCGA,1.3,3.22,2.75,0.929,1.43,2.04,3.99,4.34,2.65,4.3,0.134,2.39,1.55,1.14,1.12,0.507,0.583,1.13,0.418,2.85
CGTCGAAGGTCAAGGTCAGTGAAAGAGACTCGAA,7.03,5.5,0.585,4.59,0.681,6.39,6.6,6.24,2.48,5.24,2.61,4.52,0.183,-0.374,2.78,4.3,0.957,4.46,1.26,5.88
GCTAGTTGGTCAGTAAAAGATCACACACCGGTCG,-0.109,-0.07,0.00819,-0.18,-0.212,-0.194,0.637,-0.0816,-0.233,-0.12,0.304,0.185,-0.527,0.421,0.2,-0.208,-0.161,0.0692,0.555,0.45
ACTATTAGTTGCCTTAGGGCAACCGATACGACGC,0.218,0.346,0.285,0.202,0.935,0.287,0.672,0.279,0.294,0.358,-0.0728,0.674,0.726,0.896,0.221,0.335,-0.148,0.576,0.282,0.771
TCTTATAGATCAAGCAGGTTAAGAAAGCCTGAGT,0.514,0.381,-0.0643,0.19,-0.324,0.961,-0.00693,1.62,3.48,2.75,2.41,0.395,0.287,0.665,0.243,0.691,0.364,0.658,0.426,0.33
ACTTGCGGGTCAACGAGGTTATAGCACGCGTATA,6.24,4.45,0.548,4.2,0.327,5.46,5.47,5.43,2.04,4.42,5.15,4.85,1.36,0.482,2.04,4.86,3.57,5.03,1.02,3.83
TGAATGAGGTTATAAGATCCGGGAACGTTGCAAA,1.15,1.21,-0.3,0.909,-0.0595,2.45,1.01,1.33,0.723,1.15,1.11,1.48,1.46,0.366,0.364,0.692,-0.0533,1.28,-0.21,1.14
ACTAGTTGGTCAGCTAAGGTCACACACAATTCGG,3.65,3.51,2.56,3.35,0.836,3.93,1.94,2.76,0.836,1.64,1.38,2.77,0.873,0.678,3.37,5.12,1.46,4.92,2.09,4
CGAACTAGGTCATCCAGGAGAGTGAATACATTGA,3.98,2.66,0.805,1.98,-0.132,4.89,7.72,6.23,3.86,5.76,7.67,8.61,1.76,0.981,2.19,1.34,0.448,2.31,0.76,3.78
TCTTGTAGATCACAGGTTAAGAAAGCCGAAGCCT,0.701,0.575,-0.161,0.714,-0.0792,2.09,2.74,4.44,3.81,4.64,2.16,1.8,0.9,0.0684,0.447,0.186,-0.359,0.737,-0.789,0.464
GTACCAAGGTGAATAGGTCGTTTATGAGTAGGCG,0.975,1.13,0.161,0.811,-0.198,2.44,1.62,1.79,0.597,1.5,1.82,2.43,0.986,0.34,1.17,1,0.0793,1.92,0.555,2.01
